Measurements taken from PubChem BioAssay AID504332 (National Center for Advancing Translational Sciences (NCATS), 2011).
In all, about 350,000 compounds went through this assay and about 31,000 (8.9%) were called active. Another 15% or so got no clear call; they are omitted. The sample holds actives, similar compounds and a random draw of the others, so the mix is not that of the screen. A number with no mark means an inactive call. Calls follow the shape of the dose curve; as a rule, active = well fitted inhibition curve with a large enough effect; inconclusive = small, poorly fitted or top-dose-only effect; inactive = no such curve, though single readings can be large or run the other way.

What follows are molecules tested against Histone-lysine N-methyltransferase EHMT2 (Homo sapiens) (UniProt Q96KQ7) (assay: qHTS Assay for Inhibitors of Histone Lysine Methyltransferase G9a). Details: G9a H3K9 monomethylation, AlphaScreen, 2 h; series mostly up to 59 µM; activity, negative = inhibition: at the top concentration.
Histone-lysine N-methyltransferase EHMT2 (Homo sapiens), sequence (Q96KQ7 913-1193 limits assumed): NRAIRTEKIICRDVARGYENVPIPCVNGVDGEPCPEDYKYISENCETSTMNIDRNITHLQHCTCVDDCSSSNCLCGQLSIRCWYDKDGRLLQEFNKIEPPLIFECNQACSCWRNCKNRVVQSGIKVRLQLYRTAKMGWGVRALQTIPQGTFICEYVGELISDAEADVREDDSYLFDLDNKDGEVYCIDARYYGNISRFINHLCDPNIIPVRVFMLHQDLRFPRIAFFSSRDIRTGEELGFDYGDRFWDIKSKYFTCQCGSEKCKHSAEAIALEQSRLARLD
Summary of the method: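 Signal arises when biotinylated H3K9 peptide, once monomethylated, bridges streptavidin donor and antibody-captured acceptor beads. Enzyme at 20 nM was preincubated 15 min with test compounds; peptide 500 nM and SAM 20 uM then reacted for 2 h.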
% is scaled to controls: 0 for no effect and ±100 for the full control effect; potency is read from the fitted curve at half-maximal effect.
Also: nearly all actives have a fitted effect of over 75% in size.

SMILES | activity, negative = inhibition | Potency
COc1ccc(CNC(=O)c2ccc3oc(C(C)C)nc3c2)cc1 | 12% [at 0.501 µM] | 
CCCOc1ccc(C(=O)Nc2ccc3oc(-c4cccc(Cl)c4Cl)nc3c2)cc1 | -29.8% | 
Cc1cc(NC(=O)C(C)SCC(=O)Nc2ccccc2N2CCCCC2)no1 (stereo not given) | -46.6% [at 102 µM] | 
Brc1ccccc1/C=N/Nc1nc2ccccc2o1 | 2.92% [at 102 µM] | 
CCc1cc2c(cc(C(=O)OC)n2Cc2nc(-c3ccc(C)cc3)oc2C)s1 | -24.2% | 
Cc1cccc(N2CCN(Cc3c(C)n(C)n(-c4ccccc4)c3=O)CC2)c1C | 11.6% [at 12.7 µM] | 
Nc1ccccc1Sc1ccc(C(F)(F)F)cc1[N+](=O)[O-] |  | 39.8 µM (active)
CCOc1ccccc1C(=O)Nc1ccc(S(=O)(=O)N2CCCCC2c2cccnc2)cc1 (stereo not given) | 5.63% | 
O=C1CC2(CCN(C(=O)COc3ccc(F)cc3)CC2)Oc2ccccc21 | -12.9% [at 102 µM] | 
O=c1c2ccccc2ncn1/N=C/c1ccccc1 | 8.52% [at 102 µM] | 
COc1ccc(S(=O)(=O)N2CCOCC2)cc1NC(=O)CSc1cc(C)ccc1C | 3.19% [at 0.501 µM] | 
CC(=O)Nc1ccc(/C=N/NC(=O)c2cccs2)cc1 | -2.45% [at 102 µM] | 
O=C1C=C(c2ccc(Cl)cc2)C(=O)N1Nc1ccccc1 |  | 7.94 µM (active)
CCn1cc2nc(SCc3ccccc3Cl)n(CCc3ccccc3)c(=O)c2n1 | -9.1% | 
CCOC(=O)C1(C)NC(c2ccco2)C2C(=O)N(c3ccccc3)C(=O)C21 (stereo not given) | -5.49% [at 102 µM] | 
COc1ccc(Cn2c(=O)c3oc4ccccc4c3n(CC(=O)Nc3ccc(F)cc3F)c2=O)cc1 | 2.4% | 
COc1ccc(NC(=O)CSc2nc(SC)ns2)c(OC)c1 | -2.51% [at 102 µM] | 
CCOc1ccc(NC(=O)CSc2nc3c(c(=O)n2-c2ccccc2OC)SCC3)cc1 |  | 31.6 µM (active)
O=C(c1ccc(C(F)(F)F)cc1)C1CCCN(C(=O)c2csnn2)C1 (stereo not given) | 5.79% [at 102 µM] | 
COCCNC(=S)N(CCc1c(C)[nH]c2ccc(C)cc12)Cc1cccnc1 |  | 70.8 µM (active)
O=P(O)(CP(=O)(c1ccccc1)c1ccccc1)c1ccccc1O |  | 50.1 µM (active)
O=C(c1ccccc1F)N1CCC(c2nc3c(nnn3Cc3cccc(F)c3)c(=O)[nH]2)CC1 |  | 1 µM (active)
CC(C)NC(=O)NC(=O)COC(=O)c1ccc(NC(=O)CC#N)cc1 | -1.05% | 
O=C(Nc1ccccc1N1CCCCC1)c1ccc2nccnc2c1 | -42% | 
CCOc1ccccc1NC(=O)CCn1cnnn1 | -19.1% | 

SMILES | activity, negative = inhibition | Potency
O=C(/C=C/Sc1ncn[nH]1)c1ccc(Cl)cc1 |  | 39.8 µM (active)
COc1ccccc1N1CCN(C(=O)c2cc(=O)c3cc(C)cc(C)c3o2)CC1 | -10.5% [at 2.33 µM] | 
Cc1ccc2oc(=O)c3cnn(CC(=O)N4CCN(c5cccc(Cl)c5)CC4)c3c2c1 | -0.798% | 
CCc1ccc(Nc2nnc(SCC(=O)c3ccc4c(c3)NC(=O)CO4)s2)cc1 |  | 15.8 µM (active)
CCOc1ccccc1NS(=O)(=O)c1cc2c3c(c1)C(C)C(=O)N3CCC2 (stereo not given) | 5.21% [at 102 µM] | 
CCOc1ccc(N(CC)S(=O)(=O)N2CCCC(C(=O)NCc3ccc(SC)cc3)C2)cc1 (stereo not given) | -30.4% | 
COc1ccc(/C=C(\C#N)c2c[nH]c3ccccc23)cc1 |  | 39.8 µM (active)
CCCN(C(=O)Cn1ncc2c([nH]c3ccc(C)cc32)c1=O)c1ccccc1C | -4.99% | 
CN(Cc1ccccc1)C(=O)CSc1nc2ccccc2[nH]1 | 2.4% | 
CC(=O)c1ccc(NC(=O)CSc2nc(-c3ccccc3F)nc3c2c(=O)n(C)c(=O)n3C)cc1 | 6.95% | 
O=C(Nc1ncccc1O)c1ccc(C(=O)c2ccccc2)cc1 | -9.21% [at 0.501 µM] | 
Cc1ccc(Cl)cc1N(C)C(=O)C1CCCN(c2ncnc3onc(-c4ccc(F)cc4)c23)C1 (stereo not given) | -6.61% | 
COc1ccc(S(=O)(=O)NCCSc2nnnn2-c2ccccc2)cc1 | 40.1% | 
Cc1ccc(S(=O)(=O)NCCC(=O)NCc2ccc(Cl)cc2)cc1C | 3.24% | 
CC1Cc2ccccc2N1S(=O)(=O)c1cccc(C(=O)NCC(c2ccco2)N2CCCC2)c1 (stereo not given) |  | 39.8 µM (active)
CN(C(=O)CSc1nnc(-c2ccc3c(c2)OCO3)o1)C1CCS(=O)(=O)C1 (stereo not given) | 23.8% [at 12.7 µM] | 
COc1ccc([C@@H]2[C@@H]3C(=O)N(C(C)(C)C)C(=O)[C@@H]3[C@]3(Cc4ccccc4)C(=O)N(c4cccc(Br)c4)C(=O)N23)cc1 | -84.6% [at 2.33 µM] | 
O=C(Nc1ccc(Cl)c(Cl)c1)c1ccccc1NC(=O)C1CC=CCC1C(=O)O (stereo not given) | -7.21% [at 102 µM] | 
COc1ccc(N(C(=O)c2cccnc2)S(=O)(=O)c2ccc3c(c2)n(C)c(=O)n3C)cc1 | -0.924% [at 12.7 µM] | 
O=C(CCCn1c(=O)c2cccn2c2cccnc21)NCc1ccc(F)cc1 | 5.33% | 
CCn1nc(C(=O)NNC(=O)C2CSC3(C)CCC(=O)N23)c2ccccc2c1=O (stereo not given) | 2.22% [at 12.7 µM] | 
Cc1nc2c(-c3ccccc3)c(C)nn2c(C)c1CCC(=O)NCCc1ccccc1 | 5.72% | 
CCOCCn1ccc2c(OCC(=O)NCc3ccc(C)cc3)cccc2c1=O | -1.84% | 
Cc1ccc(C)c2sc(NC(=O)c3ccc(S(=O)(=O)N4CCCC4)cc3)nc12 | 4.68% | 
CCCc1nc2ccccc2c(C(=O)OCC(=O)c2ccc3c(c2)NC(=O)CO3)c1CC | 16.7% [at 12.7 µM] | 
